PubChem BioAssay (Tox21)
Active and inactive are the calls of the source. The call rests on the fitted dose curve; in most records, active means well fitted curve in the direction sought with a large enough effect in the repeat runs; inconclusive means weak or mixed curves; inactive means flat fitted curve, though single readings scatter.

Assay: qHTS assay to test for compound auto fluorescence at 590 nm (red) in HEK293 cells (AID 720679)
Details: red autofluorescence 540/590 nm; series mostly up to 46 µM; fluorescence, % of fluorescent control: at the top concentration
In short: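 HEK293 cells (2,000/well, medium with 10% dialyzed FBS) attached for 4-5 hr at 37C, received 23 nL compound and were incubated overnight at 37C, 5% CO2. Red fluorescence was then read at 540/590nm Ex/Em, referenced to Rose Bengal sodium.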
On the % scale 0 is the no-effect control and ±100 the full control effect.

| Structure (SMILES) | fluorescence, % of fluorescent control | Potency |
| --- | --- | --- |
| CNC(=O)c1c(I)c(C(=O)NCC(=O)Nc2c(I)c(C(=O)O)c(I)c(C(=O)NCCO)c2I)c(I)c(N(C)C(C)=O)c1I | -0.646% (inactive) | – |
| CCCCCc1ccc(C)cc1O | 0.012% (inactive) | – |
| N#CC(c1ccc(Cl)cc1)c1c(Cl)cc(-n2ncc(=O)[nH]c2=O)cc1Cl (centres undefined) | 0.348% (inactive) | – |
| COC(=O)C1=C(C#N)NC(C)=C(C(=O)OC(C)C)C1c1cccc([N+](=O)[O-])c1 (centres undefined) | -0.0879% (inactive) | – |
| C[C@]12C=CC(=O)N[C@@H]1CC[C@@H]1[C@@H]2CC[C@]2(C)[C@@H](C(=O)Nc3cc(C(F)(F)F)ccc3C(F)(F)F)CC[C@@H]12 | 0.234% (inactive) | – |
| CC(=O)Nc1ccc(OC(=O)c2ccccc2O)cc1 | -0.937% (inactive) | – |
| NC(=O)Oc1ccc(Cc2ccccc2)cc1 | 0.375% (inactive) | – |
| CCCCCCCN(CC)CCCC(O)c1ccc(NS(C)(=O)=O)cc1 (centres undefined) | 0.0149% (inactive) | – |
| C[C@]12CC[C@@H]3c4ccc(OC(=O)c5ccccc5)cc4CC[C@H]3[C@@H]1CC[C@@H]2O | -0.562% (inactive) | – |
| CCC(=O)O[C@]1(C(=O)CCl)[C@@H](C)C[C@H]2[C@@H]3C[C@H](F)C4=CC(=O)C=C[C@]4(C)[C@@]3(F)[C@@H](O)C[C@@]21C | -0.133% (inactive) | – |
| Clc1cc(Cl)c(OCC#CI)cc1Cl | -0.682% (inactive) | – |
| CC1=C(C(=O)OCCN(Cc2ccccc2)c2ccccc2)C(c2cccc([N+](=O)[O-])c2)C(P2(=O)OCC(C)(C)CO2)=C(C)N1 (centres undefined) | 0.0543% (inactive) | – |
| CCC(C)(C)OC(=O)N[C@@H](Cc1c[nH]c2ccccc12)C(=O)N[C@@H](CCSC)C(=O)N[C@@H](CC(=O)O)C(=O)N[C@@H](Cc1ccccc1)C(N)=O | -0.249% (inactive) | – |
| CO[C@H]1C=CO[C@@]2(C)Oc3c(C)c(O)c4c(O)c(c(/C=N/N5CCN(C6CCCC6)CC5)c(O)c4c3C2=O)NC(=O)/C(C)=C\C=C[C@H](C)[C@H](O)[C@@H](C)[C@@H](O)[C@@H](C)[C@H](OC(C)=O)[C@@H]1C | 0.0295% (inactive) | – |
| O=C(CO)[C@@H](O)[C@H](O)[C@@H](O)C(=O)O | 0.0307% (inactive) | – |
| O=C(Nc1ccc(Br)cc1)c1cc(Br)c(Br)s1 | 0.179% (inactive) | – |
| CCCOc1ccc2nc(NC(=O)OC)sc2c1 | 0.0044% (inactive) | – |

| Structure (SMILES) | fluorescence, % of fluorescent control | Potency |
| --- | --- | --- |
| CN1[C@@H]2CC[C@H]1CC(OC(c1ccccc1)c1ccccc1)C2 (some centres undefined) | – | inactive |
| c1ccc2c(c1)Sc1ccccc1N2CCN1CCCC1 | 0.0366% (inactive) | – |
| C[N+]1(C)[C@@H]2CC(OC(=O)C(O)(c3cccs3)c3cccs3)C[C@H]1[C@@H]1O[C@@H]12 (some centres undefined) | -0.0281% (inactive) | – |
| CCCCCCCCCCCCCCCC(=O)OC[C@@H](O)[C@H]1OC[C@H](O)[C@H]1O | 0.063% (inactive) | – |
| CCC(=O)OCC(=O)[C@@]1(OC(=O)CC)[C@@H](C)C[C@H]2[C@@H]3CCC4=CC(=O)C=C[C@]4(C)[C@@]3(Cl)[C@@H](O)C[C@@]21C | 0.0039% (inactive) | – |
| NC[C@@H]1O[C@H](O[C@H]2[C@@H](O)[C@H](O[C@@H]3[C@@H](O)[C@H](N)C[C@H](N)[C@H]3O[C@H]3O[C@H](CN)[C@@H](O)[C@H](O)[C@H]3N)O[C@@H]2CO)[C@H](N)[C@@H](O)[C@@H]1O | 0.0206% (inactive) | – |
| O=C1/C(=C\c2cccs2)CCC/C1=C\c1cccs1 | -0.0289% (inactive) | – |
| CN(C)CCOc1ccccc1Cc1ccccc1 (tested in a mixture with another compound) | -0.0062% (inactive) | – |
| Cc1cc(-c2ccc(N=Nc3c(S(=O)(=O)O)cc4cc(S(=O)(=O)O)cc(N)c4c3O)c(C)c2)ccc1N=Nc1c(S(=O)(=O)O)cc2cc(S(=O)(=O)O)cc(N)c2c1O | 0.933% (inactive) | – |
| O=C(OCc1ccccc1)c1cccnc1 | -0.158% (inactive) | – |
| O=C(O)CO.[NH2-].[NH2-].[Pt+2] | 0.0505% (inactive) | – |
| CC(=O)O[C@H]1CC[C@@]2(C)C(=CC[C@@H]3[C@@H]2CC[C@]2(C)C(c4cccnc4)=CC[C@@H]32)C1 | -0.0413% (inactive) | – |
| CCCCC(=O)N(Cc1ccc(-c2ccccc2-c2nn[nH]n2)cc1)[C@@H](C(=O)O)C(C)C | 0.465% (inactive) | – |
| CCOc1cc(-c2nccc3cc(OC)c(OC)cc23)cc(OCC)c1OCC | 0.584% (inactive) | – |
| CCOC(=O)[C@@H](N)CS | 0.201% (inactive) | – |
| Cn1c(O)c(N=NC(N)=S)c2ccccc21 | 0.0222% (inactive) | – |
| CC(/C=C/C=C(\C)C(=O)O[C@@H]1O[C@H](CO[C@@H]2O[C@H](CO)[C@@H](O)[C@H](O)[C@H]2O)[C@@H](O)[C@H](O)[C@H]1O)=C\C=C\C=C(C)\C=C\C=C(/C)C(=O)O[C@@H]1O[C@H](CO[C@@H]2O[C@H](CO)[C@@H](O)[C@H](O)[C@H]2O)[C@@H](O)[C@H](O)[C@H]1O | -0.073% (inactive) | – |
